# Compounds with a hit are over-represented: about 3.6% of the library has one in this group of screens.
# Abeta rescue = restores growth of yeast expressing A-beta42 peptide; yeast expressing A-beta42, growth rescue, OD600, 48 h; response scale: 0% DMSO, 100% iron-clioquinol control; Potency, µM (doses to about 46.1 µM), hits mostly activators; actives 0.063% (n = 410,000); AID 1347071; further: nearly all actives have a fitted effect of over 55% in size
#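 Yeast growth medium received pinned compounds, then yeast cells expressing toxic A-beta were added; plates incubated at 30 C for 48 hr. Growth read as absorbance at 600 nm, normalized to DMSO and equimolar FeCl3 plus clioquinol controls.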
# FUS yeast rescue = rescues growth of FUS-expressing yeast | S. cerevisiae FUS-expressing, growth rescue, OD600, 24 h | Potency, µM (doses to about 76.6 µM), hits mostly activators | actives 0.24% (n = 390,000) | AID 1347120; further: nearly all actives have a fitted effect of over 55% in size
#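 Compound concentration series was pinned onto galactose-induced FUS-expressing yeast seeded at OD 0.005. Plates sat 24hr at 30C; absorbance at 600 nm gave growth. DMSO served as background control.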
# aSyn yeast inh = alpha-synuclein toxicity inhibition in yeast | Potency, µM (titrated, usually from 46.1 µM), usual class: activators | actives 0.14% (n = 370,000) | AID 652106 | Yeast expressing alpha-synuclein, growth rescue, BacTiter-Glo, 24 h; further: nearly all actives have a fitted effect of over 65% in size
#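 Rescue of yeast growth: cells expressing toxic alpha-synuclein, induced in galactose at OD600 0.02, incubated with compound 24 h at 30 C. ATP luminescence quantified growth; inhibitors of toxicity appear as activators.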
# ClpP mod = qHTS Assay for Activators of ClpP | purified B. subtilis ClpP, FRET peptide cleavage, 20 min | AID 651965, 2013 | actives 1.9% (n = 340,000) | Potency, µM (highest dose often 57.5 µM); active means well fitted falling curve with a large enough effect; inconclusive means small, poorly fitted or top-dose-only effect; inactive means no such curve, though single readings can be large or run the other way; further: the source files actives as falling curves though it sought activators and does not explain the sign; nearly all actives have a fitted effect of over 65% in size
# Target sequence (P80244 whole entry, looked up): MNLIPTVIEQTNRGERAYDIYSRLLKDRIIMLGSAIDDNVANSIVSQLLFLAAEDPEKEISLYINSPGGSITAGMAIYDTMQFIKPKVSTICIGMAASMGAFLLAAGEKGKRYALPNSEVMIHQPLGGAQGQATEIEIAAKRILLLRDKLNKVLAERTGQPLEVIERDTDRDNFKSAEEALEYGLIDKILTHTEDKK
#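 FRET quenching reversal measured ClpP activation: 10 microg/mL B. subtilis ClpP at pH 8 with the FRET-FV decapeptide, read at 430 nm after 320 nm excitation. The 20-min minus 0-min signal was scaled between DMSO/no-enzyme wells and ADEP (5.8 microM final).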
# MmCpn inh = M. maripaludis TRiC chaperonin inhibition. AID 504842. purified Mm-Cpn ATPase, ADP Transcreener TR-FRET. actives 0.031% (n = 330,000). Potency, µM (series often up to 76.9 µM), actives largely listed as inhibitors; further: nearly all actives have a fitted effect of over 80% in size
#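 ATP (10 uM final) was added to archaeal chaperonin (25 nM final) after 10 min exposure to test compound at 37°C; after 30 min further incubation, ADP was detected by competitive TR-FRET.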
# TDP-43 yeast inh = TDP-43 toxicity inhibition in yeast. AID 652104. actives 1.8% (n = 410,000). Potency, µM (top dose mostly 46.1 µM), most hits filed as activators. TDP-43 expressing yeast growth rescue, BacTiter-Glo, 24 h; further: nearly all actives have a fitted effect of over 50% in size
#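 In this qHTS, compounds that restore growth of yeast expressing TDP-43 appear as activators. Cells (OD600=0.02, galactose medium, raffinose-pregrown) are incubated with compound 24 hr at 30 deg C and growth is quantified by BacTiter-Glo.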
# A number is an active result; n = inactive; u = inconclusive; x = not tested or not shown; [ ] = remark or other dose. Unless noted, the call rests on the fitted dose curve; in most records, active means well fitted curve in the direction sought with a large enough effect; inconclusive means small, poorly fitted or top-dose-only effect, or another doubt; inactive means no such curve, though single readings can be large; an effect the other way counts as inactive or inconclusive.
SMILES,Abeta rescue,FUS yeast rescue,aSyn yeast inh,ClpP mod,MmCpn inh,TDP-43 yeast inh
CCOC(=O)c1ccc2[nH]c(C)cc(=O)c2c1,n,n,n,3.55µM,n,n
Cc1cn2c(=O)cc(COC(=O)c3ccccc3F)nc2s1,n,n,x,n,x,n
NC(=O)c1ccc(-n2nnnc2Oc2ccccc2)cc1,n,n,n,n,n,n
CCNC(=O)c1ccccc1SCc1ccccc1,n,n,n,x,n,n
CC(C)(C)OC(=O)NCCCC[C@H](NC(=O)c1[nH]cnc1C(=O)Nc1ccc(Cl)cc1)C(=O)OC(C)(C)C,n,16µM,n,u,n,n
O=C1C(NS(=O)(=O)c2cccs2)=C(N2CCOCC2)C(=O)c2ccccc21,n,n,n,x,n,n
CCOc1cc(/C=N\O)cc(Cl)c1OCC,n,n,n,n,n,10µM
O=C(Cn1cnc2c(nnn2Cc2ccc(F)cc2)c1=O)N1CCN(c2ccccc2)CC1,n,x,n,25µM,n,n
COc1cc(NC(=O)CN2C(=O)C(c3ccc(C)cc3)=NC23CCCCC3)cc(OC)c1,n,n,x,n,x,n
O=C(NC1CCS(=O)(=O)C1)c1ccc(-c2ccc(Br)cc2)o1 (stereo not drawn),n,n,n,16µM,n,n
COc1ccc(-c2cn[nH]c2-c2ccc(OC)cc2O)cc1,u,n,22µM,x,n,25µM
Cc1ccc(NCc2cccn2-c2nnc(N3CCC(C(=O)NCCC(C)C)CC3)s2)cc1,n,u,x,n,x,n
Clc1ccc(OCc2nc(-c3ccncc3)no2)c(Cl)c1,n,n,n,n,n,u
COc1ccc(-n2nc(C(=O)NCC(=O)N3CCCCCC3)c3ccccc3c2=O)cc1,n,n,n,x,n,n
N#C/C(=C/c1ccc(N2CCCCC2)o1)c1cccc(F)c1,n,32µM,n,n,n,n
Cc1cc[n+](CC(=O)c2ccc(F)cc2)cc1,x,x,n,n,x,x
O=C(Nc1ccc2nsnc2c1)c1ccc2c(c1)OCO2,n,n,n,u,n,n
COc1ccc2[nH]c(=O)c(CN(CCc3ccccc3)Cc3nnnn3CC3CCCO3)cc2c1 (stereo not drawn),n,n,n,25µM,n,n
Cc1nn(-c2ccccc2)c(N2CCCC2)c1/C=N/NC(=S)Nc1ccccc1C(F)(F)F,n,n,n,n,n,n
CC1(Cc2ccc3c(c2)OCO3)C(=O)Nc2c(Cl)ccc(Cl)c21 (stereo not drawn),n,n,22µM,n,x,u
Cc1c(C(=O)NCCCN2CCCCC2)oc2ccc3c(c12)C(O)CC1(CCCCC1)O3 (stereo not drawn),n,n,n,u,n,n
CCc1c(C)c2ccc(OCC(=O)OC(C)C)c(C)c2oc1=O,n,n,n,25µM,n,n
COc1ccc(OC)c(CNC(=O)c2cc(=O)[nH]c3ccc(S(=O)(=O)N4CCCCC4C)cc23)c1 (stereo not drawn),n,n,x,n,x,n
N/C(=N\OC(=O)CCC1CCCCC1)c1ccc([N+](=O)[O-])cc1,n,x,n,n,n,20µM
Cc1ccc(C)c(CNC(=O)c2ccc3c(c2)nc2n3CCCCC2)c1,n,n,x,n,x,n
SMILES,Abeta rescue,FUS yeast rescue,aSyn yeast inh,ClpP mod,MmCpn inh,TDP-43 yeast inh
Cc1cc(C(=O)Nc2ccc(Cl)cc2)n(-c2ccccc2)n1,n,n,n,n,n,u
Cc1cc(O)c(C(c2ccccc2)N2CCN(c3ccccc3)CC2)c(=O)n1Cc1ccco1 (stereo not drawn),n,n,x,n,x,n
Cc1c(Cl)cccc1NC(=O)CSc1ncc2c(n1)-c1ccccc1N(C)S2(=O)=O,n,n,x,n,x,n
CCOC(=O)C1CCN(C(=O)c2oc3ccc4c(c3c2C)C(O)CC2(CCCCC2)O4)CC1 (stereo not drawn),n,u,n,n,n,25.1µM
Cc1cn2c(=O)cc(COc3cccc(NC(=O)c4ccc(C(C)(C)C)cc4)c3)nc2s1,n,n,x,28.2µM,x,n
CC(NCc1ccccc1)C1COc2ccccc2O1 (stereo not drawn),n[9.22 µM],n,n,n,n,n
CCn1cc(S(=O)(=O)c2ccccc2)c(=O)c2cc(F)c(N3CCCC3)cc21,n,n,x,25µM,x,n
CN(C)[C@H]1CCN(c2cccc3c2S(=O)(=O)N(C2CC2)CCCO3)C1,x,n,x,x,x,x
COc1cccc(S(=O)(=O)Nc2ccc(C(=O)Nc3ccncc3)cc2)c1,n,x,n,n,n,n
Cc1ccc(NS(=O)(=O)c2ccc(-c3cnc(C4CC4)o3)cc2)c(C)c1,x,u,u,n,n,28.2µM
O=C(COC(=O)/C=C/c1cccc(Cl)c1)NC1CCCC1,n,n,n[1.84 µM],n,n,13µM
CC(=O)N=c1sc2nc3ccccc3nc2n1N(C(C)=O)C(C)=O,n,n,n,28µM,u,n
O=C(c1ccc2c(Cl)c3c(nc2c1)CCCC3)N1CCN(c2ccc(F)cc2)CC1,n,n,n,n,n,16µM
Cc1oc(-c2cccc(Cl)c2)nc1Cn1c(SCc2ccc(F)cc2)nc2cccnc21,u,n,x,n,x,u
Cc1noc(-c2ccc(N3CCCCC3)c([N+](=O)[O-])c2)n1,n,n,x,n,x,18µM
CCC(c1nnnn1Cc1cccs1)N1CCN(c2nc3ccccc3s2)CC1 (stereo not drawn),n,u,u,n,n,15.8µM
Cc1[nH]n2c(=O)c3c(nc2c1-c1ccccc1)CCC3,n,n,n,31.6µM,n,n
O=S(=O)(c1ccc(Cl)cc1)N1CCN(c2nc(-c3ccc(Cl)cc3)nc3ccccc23)CC1,x,x,n,x,x,x
Cc1ccc(/C=C2\SC(N3CCCCC3)=NC2=O)cc1,n,n,n,u,n,10µM
CCOc1ccc(CCNC(=O)Cn2c(-c3cccs3)cc3ccccc32)cc1OCC,n,n,x,8.9µM,x,n
Cc1ccccc1CN1C[C@H]2CON(C)[C@H]2C[C@H]1c1cccc(Br)c1,n,n,n,n,x,u
CCn1c(SCC(=O)Nc2ccc3c(c2)c2ccccc2n3CC)nnc1-c1ccco1,n,25µM,n,n,n,n
COc1ccc(NC(=O)N(C)C[C@H]2Oc3c(NC(=O)Nc4ccccc4)cccc3C(=O)N([C@H](C)CO)C[C@@H]2C)cc1,n,n,n,n,n,n
COc1ccc2oc(C(=O)OCC(=O)N(C)c3c(N)n(Cc4ccccc4)c(=O)[nH]c3=O)c(C)c2c1,n,n,n,n,n,n
Cc1nc2c(-c3ccccc3)c(C)[nH]n2c(=O)c1Cc1ccc(C(C)C)cc1,n,n,x,u,x,n
COc1cc(/C=C/C(=O)Nc2cc(C(F)(F)F)ccc2Cl)cc(OC)c1OC,n,n,n,u,n,22.4µM
Cc1cccc(C(=O)NCC(=O)OCC(=O)c2ccc3ccccc3c2)c1,x,x,n,u,x,x
Cc1ccn2c(=O)nc(SCC(=O)NCc3ccccc3)nc2c1,n,n,n,n,n,n

# Screening data: PubChem BioAssay, National Center for Advancing Translational Sciences (NCATS)
